In PubChem BioAssay AID615 (Sanford-Burnham Center for Chemical Genomics, 2007):
Fewer than 10 of roughly 21,000 compounds were called active.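 The calls were made as follows: active = inhibition above 50% at the 20 µM single-dose screen; inactive = the rest.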 These entries were drawn from the full list.

What follows are compounds tested against Alkaline phosphatase, tissue-nonspecific isozyme (Homo sapiens) (UniProt P05186) (assay: human TNAP enzyme inhibitors, primary screen, biochemical, colorimetric, p-nitrophenol readout (AID 615;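 also: 0% = DMSO only wells and 100% = 1 mM levamisole wells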)). Settings: purified TNAP, pNPP hydrolysis, absorbance 405 nm; at 20 µM; active compounds read high.
Alkaline phosphatase, tissue-nonspecific isozyme (Homo sapiens), sequence (P05186 whole entry, looked up): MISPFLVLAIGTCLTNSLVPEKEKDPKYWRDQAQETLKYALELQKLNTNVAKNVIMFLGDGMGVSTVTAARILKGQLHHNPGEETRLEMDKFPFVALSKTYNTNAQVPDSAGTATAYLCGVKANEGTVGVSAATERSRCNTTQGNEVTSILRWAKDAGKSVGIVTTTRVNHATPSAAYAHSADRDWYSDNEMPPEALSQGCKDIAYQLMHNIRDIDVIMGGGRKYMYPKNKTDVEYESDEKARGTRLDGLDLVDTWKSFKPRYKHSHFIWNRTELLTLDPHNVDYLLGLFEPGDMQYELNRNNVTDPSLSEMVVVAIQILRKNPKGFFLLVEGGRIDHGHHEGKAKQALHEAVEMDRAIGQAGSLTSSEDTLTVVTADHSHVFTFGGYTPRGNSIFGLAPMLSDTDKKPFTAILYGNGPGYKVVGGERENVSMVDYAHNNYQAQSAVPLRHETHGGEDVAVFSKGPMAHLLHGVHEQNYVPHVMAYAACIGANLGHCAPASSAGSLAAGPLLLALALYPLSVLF

inhibition, inactive:
COc1ccc(N2CCN(C(c3cc4ccc(C)cc4[nH]c3=O)c3nnnn3C3CCCC3)CC2)cc1 (configuration not stated) 14.6%
CCOC(=O)c1c(NC(=O)c2ccc(Br)o2)sc2c1CCCC2 1%
Cc1cc(=O)[nH]c(SCC(N)=O)c1C#N -1.7%
O=C(c1ccc2c(c1)C(=O)N(c1ccc(Cl)cc1)C2=O)N1CCN(c2ccccn2)CC1 5.1%
CCOc1ccc2nc(NC(=O)CSc3nc4c(c(=O)n(C)c(=O)n4C)n3CC)sc2c1 4.9%
CN(C)CCNC(=O)C(C(=O)c1ccccc1)n1ccccc1=O (configuration not stated) 1.2%
CCc1c(C)sc(NC(=O)OC)c1C(=O)N1CCOCC1 4.1%
O=C(O)CN1C(=O)CC(Cc2ccccc2)C1=O (configuration not stated) 4.8%
CCNC(=O)N1CCNC(=O)C1CC(=O)Nc1ccc(C(=O)OCC)cc1 (configuration not stated) 4.4%
CCOC(=O)c1[nH]c2ccccc2c1N=C(C)N(CC)CC -0.8%
Cc1nn(Cc2ccccc2)c(Cl)c1C(=O)OC1CCOC1=O (configuration not stated) 3.6%
CCC1C(C#N)=C(SC)NC2=C1C(=O)CC(C)(C)C2 (configuration not stated) -2.9%
COc1ccc(CC(=O)n2nc(-c3cccnc3)nc2N)cc1 6.9%
Cc1cccc(OCc2nnc(SCC(=O)N3CCN(C(=O)c4ccco4)CC3)n2C)c1C 0.2%
c1csc(CN2CCN(Cc3cccs3)C2c2cccs2)c1 5.5%
CCN1C(=O)/C(=C\N2CCN(c3cccc(Cl)c3)CC2)SC1=S 6.1%
COC(=O)[C@H](CCSC)NC(=O)Nc1ccc(OC)cc1 4.9%
C#CCN1CC(C)/C(=N/O)CC1C (configuration not stated) 2.4%
CC(C)OC(=O)C(C#N)c1nc2ccccc2nc1N1CCN(Cc2ccc3c(c2)OCO3)CC1 (configuration not stated) 0%
O=C(Nc1ncccn1)c1cccs1 3.3%
CCCCCN(C(=O)NC(=O)Nc1ccccc1C)S(C)(=O)=O 0.7%
Cc1ccc(C(=O)Nc2nnc(-c3ccncc3)s2)o1 -1.1%
O=C(c1cccs1)N1CCCC(c2nc(-c3ccc(F)cc3)no2)C1 (configuration not stated) 2.9%
CCCc1cc(=O)oc2c(C)c(O)c(CN3CCCCC3)cc12 0.2%
COc1ccc2c3c(c(=O)oc2c1OCC(=O)C(C)(C)C)CCCC3 3.6%
CCOC(=O)CSc1nnc(CNc2nc(-c3ccccc3)cs2)n1C 5.4%
CCc1cc2c(=O)c(-c3ccon3)c(N)oc2cc1OC 5.4%
Cc1ccnc(SCCn2c(Br)nc3c2c(=O)[nH]c(=O)n3C)n1 3%
O=C(Nc1cnn(Cc2ccc(Cl)cc2)c1)C1CCCC1 9.7%
COc1cc(OC)cc(C(=O)NCCSCc2ccco2)c1 5.2%
CC1(N2CCOCC2)CC2(O)C(=[N+]1[O-])CCc1nonc12 (configuration not stated) 9.3%
CC1CN(C2CCN(C(=O)COc3ccccc3)CC2)CC(C)O1 (configuration not stated) -2.1%
CC(C)c1nnc(NC(=O)C2CCCN2S(=O)(=O)c2ccc(Cl)cc2)s1 (configuration not stated) 3.8%
O=C(CSc1nnc(Cc2ccccc2)n1-c1ccccc1)N1CCOCC1 0.4%
Cc1cccc(NC(=O)CSc2nnc(CCCCCNC(=O)OC(C)(C)C)o2)c1C -8.7%
COC(=O)c1ccc(NC(=O)CSc2nnc(-c3ccncc3)n2C)cc1 1.1%
O=C(O)C1CCCN1S(=O)(=O)c1ccc2c(c1)CCC2 (configuration not stated) 0.7%
